# What was measured:
# [1] = target: Tyrosine-protein kinase SYK (Homo sapiens) (UniProt P43405); details: at 10 µM
# [2] = target: T1, Mitogen-activated protein kinase kinase kinase 7 (Homo sapiens) (UniProt O43318); details: at 1 µM
# T1 sequence (whole entry): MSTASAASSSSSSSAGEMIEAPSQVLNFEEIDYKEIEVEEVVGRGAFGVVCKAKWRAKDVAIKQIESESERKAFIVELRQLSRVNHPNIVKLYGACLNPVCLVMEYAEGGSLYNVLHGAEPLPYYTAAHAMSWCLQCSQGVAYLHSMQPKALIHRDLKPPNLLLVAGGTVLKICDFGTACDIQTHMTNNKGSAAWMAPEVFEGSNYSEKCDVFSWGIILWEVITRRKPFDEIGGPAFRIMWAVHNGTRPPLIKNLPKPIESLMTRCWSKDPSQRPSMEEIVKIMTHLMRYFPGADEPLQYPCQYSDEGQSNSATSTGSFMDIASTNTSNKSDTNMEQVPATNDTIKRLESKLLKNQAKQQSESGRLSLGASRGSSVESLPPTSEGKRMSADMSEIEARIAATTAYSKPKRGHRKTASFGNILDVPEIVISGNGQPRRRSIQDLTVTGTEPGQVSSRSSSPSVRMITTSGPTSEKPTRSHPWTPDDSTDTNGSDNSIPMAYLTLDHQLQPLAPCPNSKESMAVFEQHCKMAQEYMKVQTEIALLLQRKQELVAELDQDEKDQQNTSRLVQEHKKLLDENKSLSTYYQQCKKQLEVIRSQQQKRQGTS
# [3] = target: T1, Mitogen-activated protein kinase kinase kinase 7 (Homo sapiens); details: at 10 µM
# [4] = target: T2, Serine/threonine-protein kinase TAO1 (Homo sapiens) (UniProt Q7L7X3); details: at 1 µM
# T2 sequence (whole entry): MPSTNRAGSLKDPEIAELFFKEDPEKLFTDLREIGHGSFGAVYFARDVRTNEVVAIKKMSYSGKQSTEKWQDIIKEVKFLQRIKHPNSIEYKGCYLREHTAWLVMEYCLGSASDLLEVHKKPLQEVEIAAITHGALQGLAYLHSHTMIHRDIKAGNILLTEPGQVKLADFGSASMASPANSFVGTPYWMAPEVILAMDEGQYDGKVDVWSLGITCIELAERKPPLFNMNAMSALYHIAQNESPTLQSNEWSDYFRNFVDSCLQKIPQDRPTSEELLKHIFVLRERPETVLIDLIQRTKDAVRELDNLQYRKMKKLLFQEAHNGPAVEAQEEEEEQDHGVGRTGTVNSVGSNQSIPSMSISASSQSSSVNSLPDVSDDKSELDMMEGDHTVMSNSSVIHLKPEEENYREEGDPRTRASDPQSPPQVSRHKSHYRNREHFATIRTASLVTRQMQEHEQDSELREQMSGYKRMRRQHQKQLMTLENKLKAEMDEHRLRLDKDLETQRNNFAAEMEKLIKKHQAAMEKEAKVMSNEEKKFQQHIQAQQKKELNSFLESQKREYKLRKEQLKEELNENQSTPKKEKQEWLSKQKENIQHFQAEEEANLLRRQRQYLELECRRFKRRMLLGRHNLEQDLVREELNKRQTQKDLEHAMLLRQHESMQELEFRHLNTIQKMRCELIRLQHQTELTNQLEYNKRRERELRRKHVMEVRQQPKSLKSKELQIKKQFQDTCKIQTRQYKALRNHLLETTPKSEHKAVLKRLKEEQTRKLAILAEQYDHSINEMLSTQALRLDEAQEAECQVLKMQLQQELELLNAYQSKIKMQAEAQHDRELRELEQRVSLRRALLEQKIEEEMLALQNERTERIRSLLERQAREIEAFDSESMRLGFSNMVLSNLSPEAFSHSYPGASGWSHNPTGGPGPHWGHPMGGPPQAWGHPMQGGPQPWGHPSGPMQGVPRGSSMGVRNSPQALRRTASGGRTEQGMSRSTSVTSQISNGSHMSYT
# [5] = target: T2, Serine/threonine-protein kinase TAO1 (Homo sapiens); details: at 10 µM
# [6] = target: T3, Serine/threonine-protein kinase TAO2 (Homo sapiens) (UniProt Q9UL54); details: at 1 µM
# T3 sequence (whole entry): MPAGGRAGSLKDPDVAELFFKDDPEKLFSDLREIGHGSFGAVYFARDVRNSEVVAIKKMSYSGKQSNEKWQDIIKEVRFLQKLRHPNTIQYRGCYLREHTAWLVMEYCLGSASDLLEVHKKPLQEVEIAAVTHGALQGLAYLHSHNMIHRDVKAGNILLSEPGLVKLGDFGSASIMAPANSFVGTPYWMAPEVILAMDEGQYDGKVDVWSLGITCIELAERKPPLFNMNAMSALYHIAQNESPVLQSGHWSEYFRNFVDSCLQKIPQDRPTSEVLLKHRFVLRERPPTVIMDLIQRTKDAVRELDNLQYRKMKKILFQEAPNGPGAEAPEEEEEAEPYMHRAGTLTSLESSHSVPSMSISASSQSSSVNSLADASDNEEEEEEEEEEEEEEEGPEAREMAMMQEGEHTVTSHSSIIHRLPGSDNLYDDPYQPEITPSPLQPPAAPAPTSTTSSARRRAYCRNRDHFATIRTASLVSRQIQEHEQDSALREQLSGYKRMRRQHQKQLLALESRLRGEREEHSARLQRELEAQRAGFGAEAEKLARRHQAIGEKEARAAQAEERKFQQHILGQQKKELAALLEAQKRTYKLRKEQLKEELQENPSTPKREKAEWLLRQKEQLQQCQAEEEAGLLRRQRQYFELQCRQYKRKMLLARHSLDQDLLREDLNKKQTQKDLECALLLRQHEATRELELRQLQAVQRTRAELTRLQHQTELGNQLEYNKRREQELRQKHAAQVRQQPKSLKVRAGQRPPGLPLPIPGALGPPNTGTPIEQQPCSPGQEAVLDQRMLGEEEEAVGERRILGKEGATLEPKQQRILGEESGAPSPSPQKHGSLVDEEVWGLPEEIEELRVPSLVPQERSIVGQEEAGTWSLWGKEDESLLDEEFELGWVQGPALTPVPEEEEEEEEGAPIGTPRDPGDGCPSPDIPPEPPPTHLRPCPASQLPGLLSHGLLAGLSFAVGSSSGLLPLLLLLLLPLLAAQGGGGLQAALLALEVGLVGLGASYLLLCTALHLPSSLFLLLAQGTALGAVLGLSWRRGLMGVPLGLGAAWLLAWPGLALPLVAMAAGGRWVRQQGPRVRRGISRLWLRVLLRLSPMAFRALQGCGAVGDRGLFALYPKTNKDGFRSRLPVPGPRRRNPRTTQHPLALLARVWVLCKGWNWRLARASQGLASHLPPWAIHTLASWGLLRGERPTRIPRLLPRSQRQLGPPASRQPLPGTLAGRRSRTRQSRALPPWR
# [7] = target: T3, Serine/threonine-protein kinase TAO2 (Homo sapiens); details: at 10 µM
# [8] = target: T4, Serine/threonine-protein kinase TAO3 (Homo sapiens) (UniProt Q9H2K8); details: at 1 µM
# T4 sequence (whole entry): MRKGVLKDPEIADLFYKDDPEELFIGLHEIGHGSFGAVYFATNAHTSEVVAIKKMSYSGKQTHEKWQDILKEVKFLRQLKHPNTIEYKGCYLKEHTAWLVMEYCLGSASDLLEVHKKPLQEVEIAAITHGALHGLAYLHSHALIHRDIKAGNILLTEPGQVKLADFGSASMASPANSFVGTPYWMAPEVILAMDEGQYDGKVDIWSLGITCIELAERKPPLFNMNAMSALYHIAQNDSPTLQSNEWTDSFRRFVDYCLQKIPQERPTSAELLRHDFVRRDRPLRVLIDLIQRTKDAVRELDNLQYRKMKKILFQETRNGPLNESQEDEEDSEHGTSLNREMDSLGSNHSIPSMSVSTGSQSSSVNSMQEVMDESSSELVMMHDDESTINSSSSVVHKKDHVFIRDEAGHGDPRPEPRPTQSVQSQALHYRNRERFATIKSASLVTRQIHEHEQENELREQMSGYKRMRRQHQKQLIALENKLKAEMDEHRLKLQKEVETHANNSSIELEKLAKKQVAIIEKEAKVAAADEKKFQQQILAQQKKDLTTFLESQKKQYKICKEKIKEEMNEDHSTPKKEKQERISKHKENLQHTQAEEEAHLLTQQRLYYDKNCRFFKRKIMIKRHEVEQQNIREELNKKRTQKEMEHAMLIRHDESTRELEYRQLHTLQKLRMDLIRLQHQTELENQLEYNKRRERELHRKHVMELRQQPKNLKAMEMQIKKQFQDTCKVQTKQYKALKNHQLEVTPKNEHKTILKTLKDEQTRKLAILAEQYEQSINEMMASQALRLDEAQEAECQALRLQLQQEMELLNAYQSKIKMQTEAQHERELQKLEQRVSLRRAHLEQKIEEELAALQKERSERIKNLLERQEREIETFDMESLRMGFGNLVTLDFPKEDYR
# [9] = target: T4, Serine/threonine-protein kinase TAO3 (Homo sapiens); details: at 10 µM
# [10] = target: T5, Serine/threonine-protein kinase TBK1 (Homo sapiens) (UniProt Q9UHD2); details: at 1 µM
# T5 sequence (whole entry): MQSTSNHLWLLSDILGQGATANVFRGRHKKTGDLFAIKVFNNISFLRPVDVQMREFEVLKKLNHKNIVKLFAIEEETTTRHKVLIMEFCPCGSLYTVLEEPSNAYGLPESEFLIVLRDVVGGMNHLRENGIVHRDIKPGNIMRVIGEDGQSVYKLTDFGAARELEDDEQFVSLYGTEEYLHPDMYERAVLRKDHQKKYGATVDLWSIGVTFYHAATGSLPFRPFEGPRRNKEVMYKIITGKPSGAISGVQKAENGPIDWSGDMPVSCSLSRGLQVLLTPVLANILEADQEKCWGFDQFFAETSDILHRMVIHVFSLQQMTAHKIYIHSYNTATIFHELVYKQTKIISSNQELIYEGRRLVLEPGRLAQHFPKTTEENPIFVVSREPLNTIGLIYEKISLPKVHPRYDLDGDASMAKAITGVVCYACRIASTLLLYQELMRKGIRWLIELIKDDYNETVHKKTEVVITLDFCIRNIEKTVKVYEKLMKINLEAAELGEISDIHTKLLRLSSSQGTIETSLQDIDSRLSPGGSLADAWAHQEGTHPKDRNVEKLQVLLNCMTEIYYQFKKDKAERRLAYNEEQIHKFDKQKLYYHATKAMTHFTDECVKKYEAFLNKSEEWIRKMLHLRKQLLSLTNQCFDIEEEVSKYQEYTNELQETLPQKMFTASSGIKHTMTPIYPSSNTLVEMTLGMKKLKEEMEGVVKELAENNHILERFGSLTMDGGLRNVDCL
smiles,measurement,setting,value
CCOc1cc2ncnc(Nc3cccc(Br)c3)c2cc1OCC,residual activity,[1],58%
same,residual activity,[2],95%
same,residual activity,[3],83%
same,residual activity,[4],86%
same,residual activity,[5],73%
same,residual activity,[6],101%
same,residual activity,[7],84%
same,residual activity,[8],100%
same,residual activity,[9],81%
same,residual activity,[10],70%

# — ChEMBL document CHEMBL2218924, “A broad activity screen in support of a chemogenomic map for kinase signalling research and drug discovery” (Biochem J, 2013)
